From PubChem BioAssay (NCI) come the findings set out here.

About 83,000 compounds went through this panel and 20% of them were active in at least one assay; those are over-represented in the sample as a whole.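 Single-dose data. Exposure time 48 hours. Values below 10 considered active.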 Unmarked numbers belong to inactive results. Active and inactive are the calls of the source.

Among the test systems are HCT-15 colon; SNB-75 CNS; SNB-19 CNS; U251 CNS; PC-3 prostate; SK-MEL-5 melanoma; UACC-62 melanoma; SK-MEL-2 melanoma; EKVX NSCLC; SN12C renal; UO-31 renal; TK-10 renal; ACHN renal; CAKI-1 renal; A498 renal; CCRF-CEM leukemia; MOLT-4 leukemia; LOX IMVI melanoma; SK-MEL-28 melanoma.
Experiment in all cases: NCI-60 one-dose screen, 48 h (100 = growth as untreated, 0 = no growth, -100 = all killed)
What all share (details): 10 µM unless noted

As for `CCCCC(NC(=O)CN1C(=O)/C(=C/C(C)=C/c2ccccc2)SC1=S)C(=O)O` (stereo unspecified), the growth with HCT-15 colon is 108%; in the test on SNB-75 CNS, 98.7%; in the test with SNB-19 CNS, 95.7%; in the test on U251 CNS, 110%; with PC-3 prostate, 107%; in the test on SK-MEL-5 melanoma, 101%. Further, the growth was 92.7% in the test with UACC-62 melanoma; 113% in the test with SK-MEL-2 melanoma; 98.6% in the test on EKVX NSCLC; 95.5% in the test on SN12C renal; 82.9% with UO-31 renal; 104% in the test on TK-10 renal. For the same compound, the growth with ACHN renal is 97.2%; in the test on CAKI-1 renal, 89.2%; in the test with A498 renal, 68%; with CCRF-CEM leukemia, 105%; in the test with MOLT-4 leukemia it was 118%.

In the case of `CN(Cc1ccccc1)c1nc(Cl)c(C2CC(c3ccc(F)cc3)=NN2C=O)s1` (stereo unspecified), the growth in the test on HCT-15 colon was 90.4%; in the test with SNB-75 CNS, 97.3%; with U251 CNS, 97.7%; in the test on PC-3 prostate, 83.6%; in the test with SK-MEL-5 melanoma it was 90.4%; in the test on UACC-62 melanoma, 79.2%. In addition, the growth in the test on LOX IMVI melanoma is 92.8%; in the test on SK-MEL-28 melanoma it was 106%; with SK-MEL-2 melanoma, 116%; in the test with EKVX NSCLC, 77.9%; in the test with SN12C renal, 103%; in the test with UO-31 renal, 76.7%. In addition, the growth with TK-10 renal was 96.2%; with ACHN renal, 105%; with CAKI-1 renal it was 83.8%; with A498 renal, 100%; in the test on CCRF-CEM leukemia, 95.6%; in the test on MOLT-4 leukemia, 91.9%.

`COc1ccc(C/C(C)=C(/c2ccc(OCCN3CCCCCC3)cc2)c2ccc(OC(=O)c3ccccc3)cc2)cc1`: the growth in the test on HCT-15 colon is 100%; in the test with SNB-75 CNS it was 110%; in the test on SNB-19 CNS, 102%; in the test on U251 CNS, 107%; with PC-3 prostate, 101%; in the test on SK-MEL-5 melanoma it was 109%. The growth in the test on UACC-62 melanoma is 99.1%; in the test on LOX IMVI melanoma, 90.7%; in the test with SK-MEL-28 melanoma it was 106%; in the test with SK-MEL-2 melanoma it was 97.4%; in the test on EKVX NSCLC, 93%; in the test with SN12C renal it was 97.4%. Moreover, the growth is 88.4% in the test on UO-31 renal; 97.2% in the test with TK-10 renal; 99.6% in the test on ACHN renal; 120% in the test on A498 renal; 93% in the test on CCRF-CEM leukemia.

Regarding `COC(=O)c1nc(-c2ccccc2)oc1S(=O)(=O)N(C)CCO`, the growth in the test with HCT-15 colon was 42.5%; in the test on SNB-75 CNS it was 95.5%; in the test on SNB-19 CNS, 92.3%; in the test with U251 CNS it was 82.7%; in the test with PC-3 prostate, 63.2%; with SK-MEL-5 melanoma, 96%. The growth in the test with UACC-62 melanoma was 77.2%; in the test with LOX IMVI melanoma, 71.6%; in the test on SK-MEL-2 melanoma, 82.1%; in the test on EKVX NSCLC, 77.5%; with SN12C renal, 87.6%; with UO-31 renal, 59.2%. Also, the growth with TK-10 renal was 43.9%; with ACHN renal it was 49.2%; in the test with CAKI-1 renal it was 54.7%; with A498 renal, 112%; in the test with CCRF-CEM leukemia, 16.2%; with MOLT-4 leukemia, 45.2%.

With `CCOC(=O)C1=C(C)NC(=O)NC1c1c(Cl)n(-c2ccccc2)c2ccccc12` (stereo unspecified), the growth in the test with HCT-15 colon was 85.8%; in the test with SNB-75 CNS, 84.8%; with SNB-19 CNS it was 83.9%; in the test with U251 CNS, 89.2%; in the test on PC-3 prostate, 56.7%; with SK-MEL-5 melanoma it was 75.4%. Moreover, the growth was 68.4% with UACC-62 melanoma; 89.3% in the test on LOX IMVI melanoma; 94.1% in the test on SK-MEL-28 melanoma; 102% in the test on SK-MEL-2 melanoma; 96.8% with EKVX NSCLC; 92.7% with SN12C renal. Also, the growth in the test with UO-31 renal was 54.2%; in the test on TK-10 renal, 98.9%; with ACHN renal, 85.1%; in the test with CAKI-1 renal, 70.7%; in the test on A498 renal it was 78.2%; in the test with MOLT-4 leukemia, 78.8%.

`O=C(Nc1ccc2ccccc2c1)c1cc2ccccc2cc1O`: the growth in the test on HCT-15 colon was 85.9%; in the test on SNB-75 CNS it was 103%; with SNB-19 CNS, 97.9%; in the test on U251 CNS, 87.2%; in the test on PC-3 prostate, 78%; with SK-MEL-5 melanoma, 86.7%. For the same compound, the growth with UACC-62 melanoma was 72.5%; in the test with LOX IMVI melanoma it was 94.4%; in the test with SK-MEL-28 melanoma it was 89.1%; with SK-MEL-2 melanoma, 79.3%; in the test on EKVX NSCLC, 99.7%; with SN12C renal, 89.2%. Further, the growth in the test on UO-31 renal is 58.8%; with TK-10 renal it was 103%; in the test with ACHN renal, 89.2%; with CAKI-1 renal it was 87.1%; with A498 renal, 90.4%; in the test with CCRF-CEM leukemia, 75%. Besides, the growth in the test with MOLT-4 leukemia was 82.2%.

Regarding `COc1cc2c(cc1OCCCOC1=C=C=C(c3ccc4c(c3)c3cc(-c5ccc(OCCCOc6cc7c(cc6OC)C(=O)N6CCC[C@H]6C=N7)cc5)ccc3n4S(=O)(=O)c3ccc(C)cc3)C=C1)N=C[C@@H]1CCCN1C2=O`, the growth in the test on HCT-15 colon was 69.4%; with SNB-75 CNS, 4.32% (active); with SNB-19 CNS, 61.6%; in the test on U251 CNS it was -29.8% (active); in the test on PC-3 prostate, 42.7%; in the test with SK-MEL-5 melanoma it was 39%. Also, the growth is -14.1% (active) in the test on UACC-62 melanoma; -14.5% (active) in the test with LOX IMVI melanoma; 64.8% with SK-MEL-28 melanoma; -20.6% (active) in the test on SK-MEL-2 melanoma; 94.5% with EKVX NSCLC; -17.2% (active) in the test with SN12C renal. Besides, the growth in the test on UO-31 renal is 39.1%; in the test with TK-10 renal, 221%; in the test with ACHN renal, 7.74% (active); in the test with CAKI-1 renal, -19.8% (active); in the test with A498 renal, 76.9%; in the test with CCRF-CEM leukemia it was 40.3%. For the same compound, in the test with MOLT-4 leukemia, the growth was -11.6% (active).
